# Measured values from PubChem BioAssay (NCATS).
# Records with an inconclusive call do not appear. Unmarked numbers belong to inactive results. Activity calls are given as the source filed them. Calls follow the shape of the dose curve; as a rule, active = well fitted inhibition curve with a large enough effect; inconclusive = small, poorly fitted or top-dose-only effect; inactive = flat fitted curve, though single readings scatter.
# Assay: qHTS of Trypanosoma Brucei Inhibitors: LOPAC Validation (AID 624147); as to activity change, negative = inhibition: 0% is about no effect
# Details: purified enzyme assay, luminescence, 45 min; series mostly up to 57.5 µM; activity change, negative = inhibition: at the top concentration
# Description: Members of the Trypanosomatidae family of parasitic protozoans cause a spectrum of diseases throughout the tropical and subtropical world. Sleeping sickness, caused by two subspecies of Trypanosoma brucei, is endemic to areas of sub-Saharan Africa, while Chagas' disease, a manifestation of Trypanosoma cruzi infection, is prevalent throughout Central and South America. In addition, many species of Leishmania are responsible for a range of cutaneous and visceral diseases, causing ulcers, destructive lesions and kalaazar, a lethal infection of the viscera. These diseases cause severe public health and economic burdens on populations that are often already caught in a tragic cycle of poverty, poor nutrition and disease. Collectively, parasites of the trypanosomatid family infect 30 million people worldwide (~500 million live in endemic areas), and account for ~130K deaths annually. Existing treatments have developed little in the past 50 years, and suffer from toxicity, poor efficacy and resistance; the goal of this project is to develop lead drugs that will be suitable for entry into pre-clinical trials.
# Glycolysis in axenically cultured T. cruzi, representing the intracellular pathogenic stage, is also essential for these parasites. {Engel, 1987} This project aims to discover and optimize selective inhibitors of the glycolytic enzyme pyruvate kinase (PYK) from Trypanosoma brucei, the parasite that causes sleeping sickness. […] Trypanosomatid PYKs show significant differences from their human counterparts including only 47-50% sequence identity and different allosteric and activation properties.{Callens, 1992} To this end, a qHTS was done against the MLSMR to discover inhibitors.
# NIH Molecular Libraries Probe Production Network [MLPCN]
# NIH Chemical Genomics Center [NCGC]
# PI Name: Malcolm Walkinshaw, University of Edinburgh
# 2 uL of TbPYK/substrate buffer (columns 1-3, 5-48) are dispensed into Greiner white solid bottom 1536-well assay plates; column 4 receives only TEA buffer as 0x TbPYK controls. Compounds are then transferred via Kalypsys pin tool equipped with 1536-pin array (10 nL slotted pins, V&P Scientific, San Diego, CA). Following addition of compound, 2 uL of ADP (130 uM final concentration, all columns) is added to initiate the reaction. The plates are then incubated at room temperature for 45 minutes. Kinase-Glo Plus reagent is added (3 uL) and plates incubated for 10 minutes, before being transferred to a ViewLux high-throughput CCD imager (PerkinElmer) wherein single end-point measurements of luminescence are acquired using a clear filter. All reagents are diluted in an assay buffer consisting of 50 mM TEA (pH 7.2), 100 mM KCl, 10 mM MgCl2, 0.05% BSA and 0.01% Tween-20.
# All screening operations will be performed on a fully integrated robotic system (Kalypsys, San Diego, CA) containing one RX-130 and two RX-90 anthropomorphic robotic arms (Staeubli, Duncan, SC). Library plates will be screened starting from the lowest and proceeding to the highest concentration. Vehicle-only plates, with DMSO being pin-transferred to columns 5-48, will be inserted uniformly at the beginning and the end of each library in order to monitor and record any shifts in the background, which can be affected by reagent dispensers or loss in enzyme activity over time. Screening data will be corrected, normalized, and concentration-effect relationships will be derived by using publicly-available curve fitting algorithms developed in-house (http://ncgc.nih.gov/pub/openhts).
# Potency is read from the fitted curve at half-maximal effect.
Compound,"activity change, negative = inhibition",Potency
Clc1cc(I)cc(Cl)c1NC1=NCCN1,1.19%,
O=[N+]([O-])c1cc(O)c(O)c([N+](=O)[O-])c1,-7.95%,
Cc1cc([C@@H]2CCCN2C)on1,6.15%,
C=CCN1CC[C@]23c4c5ccc(O)c4O[C@H]2/C(=N/NC(=O)c2ccccc2)CC[C@@]3(O)[C@H]1C5,-18.2%,
NNC(=O)c1ccc(O)cc1,-11.3%,
NCCc1c[nH]c2ccc(C(N)=O)cc12,6.14%,
CC(C)[C@@]1(NC(=O)[C@@H]2C[C@@H]3c4cccc5[nH]cc(c45)C[C@H]3N(C)C2)O[C@@]2(O)[C@@H]3CCCN3C(=O)[C@H](Cc3ccccc3)N2C1=O,-2.15%,
O=c1c2ccccc2[se]n1-c1ccccc1,,19 µM (active)
c1ccc2c(c1)[I+]c1ccccc1-2,-4.64%,
Ic1ccccc1CNC1C2CCN(CC2)C1C(c1ccccc1)c1ccccc1 (stereo not given),-26.8%,
NC(Cc1ccc(N(CCCl)CCCl)cc1)C(=O)O (stereo not given),-7.58%,
CP(=O)(O)C1=CCNCC1,-14%,
COc1ccc2c(c1)c(CCN1CCOCC1)c(C)n2C(=O)c1cccc(Cl)c1Cl,-10.5%,
C[N+](C)(C)CC#CCOC(=O)Nc1cccc(Cl)c1,-8.05%,
C/C(O)=C(\C#N)C(=O)Nc1cc(Br)ccc1Br,-11.2%,
CCn1cnc2c(Nc3cccc(Cl)c3)nc(N[C@@H]3CCCC[C@@H]3N)nc21,-5.06%,
CCCN(CCC)[C@H]1CCc2c(F)ccc(O)c2C1,-18.2%,
C[C@H](N)CN1CCc2ccc(Br)cc21,-14.7%,
CC(N)Cc1c[nH]c2ccc(OCc3cccs3)cc12 (stereo not given),-6.22%,
NC(Cc1cc(O)c(O)cc1O)C(=O)O (stereo not given),-28.2%,

Compound,"activity change, negative = inhibition",Potency
COc1ccc2c(c1O)-c1cccc3c1[C@@H](C2)N(C)CC3,-3.91%,
C=CCN1CC[C@]23c4c5ccc(O)c4O[C@@H]2/C(=N/N=C2\CC[C@@]4(O)C6Cc7ccc(O)c8c7[C@@]4(CCN6CC=C)[C@@H]2O8)CC[C@@]3(O)C1C5,2.07%,
COc1ccc2c(c1)C13CCCCC1C(C2)N(C)CC3 (stereo not given),-6.56%,
C[C@H](N)Cc1cccc(C(F)(F)F)c1,3.91%,
NC(=O)COc1c(F)cc(SCCNS(=O)(=O)c2ccccc2)cc1F,-2.16%,
N=C(N)c1ccc(CS(=O)(=O)F)cc1,2.7%,
C#CCN[C@H](C)Cc1ccccc1,-5.02%,
CC(N)Cc1c[nH]c2ccc(O)cc12 (stereo not given),-7.24%,
CCCn1c(=O)c2[nH]c(C3CCCC3)nc2n(CCCOC(=O)c2ccc(S(=O)(=O)F)cc2)c1=O,-10.2%,
O=[N+]([O-])c1ccc2nc(N3CCNCC3)ccc2c1,3.19%,
CC(N)[C@H](O)c1ccc(O)c(O)c1 (stereo not given in full),-7.1%,
Oc1ccc2c3c1O[C@H]1c4[nH]c5ccccc5c4C[C@@]4(O)C(C2)N(CC2CC2)CCC314 (stereo not given in full),-10.8%,
NC(=O)c1cc(N2CC2)c([N+](=O)[O-])cc1[N+](=O)[O-],-7.1%,
NC(N)=NOCC[C@H](N)C(=O)O,-10%,
N[C@@H](Cn1oc(=O)[nH]c1=O)C(=O)O,-9.04%,
CC(C)(O)[C@@H]1C2OC(=O)[C@@H]1[C@]1(O)C[C@H]3O[C@]34C(=O)O[C@H]2[C@]14C (tested in a mixture with another compound),-18.8%,
NC(=O)c1ccc(OCC(O)CN2CC=C(c3ccc(F)cc3)CC2)cc1 (stereo not given),-11.2%,
c1ccc2cc(CC3=NCCN3)ccc2c1,-2.77%,
N#CCCN,-11.7%,
NC(CCCCCP(=O)(O)O)C(=O)O (stereo not given),-2.95%,
